Screening data deposited in PubChem BioAssay by National Center for Advancing Translational Sciences (NCATS).
Shown are actives, neighbours in structure and some others; about 5.3% of the full set was active somewhere.
HPGD inh: blocks human HPGD enzyme activity; P15428; purified HPGD, NADH fluorescence kinetic, PGE2 substrate; Potency, µM, inactives show at the top dose activity change, negative = inhibition, hits mostly inhibitors; 4.3% of 150,000 active; AID 894; active means well fitted inhibition curve with a large enough effect, not every such curve was filed as active; inconclusive means small, poorly fitted or top-dose-only effect, or another doubt; inactive means no such curve, though single readings can be large or run the other way; further: potency means the concentration at half of the fitted maximal effect
Target sequence (P15428 whole entry, looked up): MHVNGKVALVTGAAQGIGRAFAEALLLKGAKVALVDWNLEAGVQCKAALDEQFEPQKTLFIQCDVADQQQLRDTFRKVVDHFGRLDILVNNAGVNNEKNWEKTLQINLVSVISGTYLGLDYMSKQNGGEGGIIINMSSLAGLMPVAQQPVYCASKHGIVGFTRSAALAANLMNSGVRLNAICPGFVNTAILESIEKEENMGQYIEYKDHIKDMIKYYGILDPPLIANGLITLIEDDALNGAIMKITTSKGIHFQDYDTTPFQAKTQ
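NADH formation kinetics: reaction with 30 uM PGE2 and 1 mM NAD+ (final), 20 nM enzyme, Tris-HCl pH 8 with Tween 20, after 15 min compound preincubation at room temperature. Fluorescence change, last versus first of five reads.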
PNC inhibitor: perinucleolar compartment assembly inhibition. 3.1% of 140,000 active. PC3M PTB-GFP, PNC prevalence imaging, 16 h; hits give low values. activity change (PNC), negative = inhibition, % at 10 µM;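 active means readout at or below -70, meaning at least 70% loss of cells showing the perinucleolar compartment, a nuclear body marking cancer cells; inconclusive means readout between -30 and a set limit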;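 further: plate controls were DMSO wells for no effect and camptothecin positive control wells for full effect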
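Read-out is percentage of cells bearing a perinucleolar compartment, from automated 20x imaging of fixed, Hoechst-stained PC3M PTB-GFP cells. Cells were seeded 4 h, then exposed 16 h to compound (23 nl of library stock) in duplicate plates.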
15-hLO-2 inh: inhibitors of human 15-lipoxygenase 2 (ALOX15B). O15296. purified 15hLO-2, xylenol orange hydroperoxide absorbance. Potency, µM (doses to about 57.1 µM), for inactives: at the highest dose activity change, negative = inhibition, hits mostly inhibitors. 0.56% of 110,000 active; further: potency means the concentration at half of the fitted maximal effect; nearly all actives have a fitted effect of over 60% in size
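Purified human 15hLO-2 (50 nM final) preincubated with compounds 15 min at room temperature in 25 mM Hepes pH 7.5, 0.01% Triton X-100, then 45 uM arachidonic acid added for 90 min; hydroperoxide detected via ferrous/xylenol orange, 573/405 nm absorbance ratio.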
IMPase Li inh: IMPase inhibition in cells with lithium potentiation; CHO-M1 cells, IP1 TR-FRET (IP-One), carbachol + lithium; 0.35% of 210,000 active; Potency, µM (series often up to 59.4 µM), inactives show top-dose activity, negative = IMPase inhibition, most hits filed as inhibitors;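 further: IP1 builds up when IMPase is blocked and the TR-FRET signal falls; potency means the concentration at half of the fitted maximal effect; plate controls were basal vehicle for no effect and high inhibitor control for full effect; nearly all actives have a fitted effect of over 50% in size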
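Lithium-sensitised IP1 accumulation assay; M1-expressing CHO cells treated 30 min at 37C with compound. Competitive antibody detection by time-resolved FRET followed a 10 min room-temperature lysis step.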
IMPase cell inh: membrane-permeable compound that blocks inositol monophosphatase; P97697; CHO-M1 cells, IP1 accumulation, HTRF TR-FRET ratio; inhibition (IP1 accumulation), % at 46.1 µM; 120,000 tested, under 10 active; active means well fitted curve in the direction sought with a large enough effect in the signal ratio, not every such curve was filed as active; inconclusive means small, poorly fitted or top-dose-only effect, or a change in a side signal; inactive means no such curve, though single readings can be large or run the other way; the % refers to the signal ratio;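 further: cells stimulated with carbachol in lithium chloride buffer; plate controls were DMSO basal wells for no effect and reference inhibitor wells for full effect; higher means more IMPase inhibition seen as more IP1 and lower FRET ratio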
Target sequence (P97697 whole entry, looked up): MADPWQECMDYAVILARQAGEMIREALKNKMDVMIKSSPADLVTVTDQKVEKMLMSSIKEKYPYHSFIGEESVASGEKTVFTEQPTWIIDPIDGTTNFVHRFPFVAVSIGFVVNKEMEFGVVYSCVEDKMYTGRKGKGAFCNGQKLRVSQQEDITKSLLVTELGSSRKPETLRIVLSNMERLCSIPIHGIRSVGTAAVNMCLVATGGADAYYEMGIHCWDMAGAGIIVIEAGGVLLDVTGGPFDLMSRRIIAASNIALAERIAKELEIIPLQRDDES
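CHO-M1, 2000 cells/well, cultured 16–30 h; cpd up to 46 uM; carbachol (50 uM solution, stimulation buffer w/ 50 mM LiCl, pH 7.4), 30 min 37C; IP-One TR-FRET, 10 min RT; Ex 320/Em 665, 620; Hill-fit AC50.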
12-hLO inh: 12-hLO (ALOX12) enzyme inhibition; P18054; purified 12-hLO, xylenol orange hydroperoxide absorbance; Potency, µM (top dose mostly 57.1 µM), for the others: at the highest dose activity change, negative = inhibition, actives largely listed as inhibitors; 0.12% of 150,000 active; further: potency means the concentration at half of the fitted maximal effect; nearly all actives have a fitted effect of over 55% in size
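Lipoxygenase turnover measured by absorbance at 573 and 405 nm after Fe-XO development. Human 12hLO 150 nM, arachidonate 40 uM, pH 7.0 Hepes buffer with detergent; 15 min compound preincubation, 30 min reaction.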
* hit, by the source's call; ? = inconclusive; . = no result given; [ ] = another dose, or the depositor's remark. Unless noted, the call rests on the fitted dose curve; in most records, active means well fitted curve in the direction sought with a large enough effect; inconclusive means small, poorly fitted or top-dose-only effect, or another doubt; inactive means no such curve, though single readings can be large; an effect the other way counts as inactive or inconclusive. Unless noted, on the % scale 0 is the no-effect control and ±100 the full control effect.

SMILES	HPGD inh	PNC inhibitor	15-hLO-2 inh	IMPase Li inh	IMPase cell inh	12-hLO inh
CCSc1ccccc1C(=O)Nc1ccc(S(=O)(=O)NC(C)=O)cc1	.	.	.	0%	.	.
CCOC(=O)CC(NC(=O)c1cccc2c1C(=O)N(Cc1cccnc1)C2)c1ccc(OC(C)C)cc1 (stereo not drawn)	.	.	.	5%	.	.
COc1ccc(NC(=O)CSc2ccc3c4c(cccc24)C(=O)c2ccccc2-3)cc1	-13%	48	16µM*	-5%[38.3 µM]	-4	0%
CCOC(=O)C1(Cc2ccccc2)CCN(Cc2ccc3cc(NC(C)=O)ccc3n2)CC1	.	.	.	7%	.	.
CC(Sc1nc(-c2ccc(F)cc2)cs1)C(=O)Nc1ccc(Cl)cn1 (stereo not drawn)	-18%	-100*	.	13%	.	-2%
COc1ccc(C(N)=S)c(OC)c1	40µM*	-1	.	4%	.	0%
CCOC(=O)CSc1nc(-c2ccccc2)nc2ccc(F)cc12	-26%	-24	5%	10µM*	?	-4%
S=C(c1ccc(-c2ccc(Cl)cc2)o1)N1CCCCC1	-22%	-4	?	22%[38.3 µM]	6	-28%
O=C(c1ccc(Oc2ccccc2)cc1)c1nc2c(n1O)CCCC2	-28%	-29	27%	26%[38.3 µM]	-8	?
O=C(/C=C/c1ccccc1)C1=C(O)C(=O)N(CCO)C1c1ccc2c(c1)OCO2 (stereo not drawn)	.	.	.	-6%	.	.
C=CCn1c(C(CCCC)CC(O)COCC(C)C)n[nH]c1=S (stereo not drawn)	.	.	.	9%	.	.
CCSc1nnc(NC(=O)c2cc(C)nc3ccccc23)s1	28µM*	-17	-10%	-16%[38.3 µM]	-4	-7%
COc1ccc(C=O)cc1COc1ccc(F)cc1F	32µM*	16	-18%	53%[38.3 µM]	-11	-2%
O=S(=O)(/N=C(\Sc1ccc(Cl)cc1)c1ccccc1)c1ccccc1	20µM*	25	?	8%[38.3 µM]	8	-9%
CCSc1nc2c(c(=O)[nH]c(=O)n2C)n1CC(O)COc1ccccc1 (stereo not drawn)	.	.	.	5%	.	.
O=C(N/N=C/C=C/c1ccccc1[N+](=O)[O-])c1cc(-c2ccccc2)n[nH]1	25µM*	-22	.	-10%	.	2%
Cc1ccc(S(=O)(=O)NCC(=O)N(CC(=O)NCC2CCCO2)Cc2ccco2)cc1 (stereo not drawn)	.	.	.	-4%	.	.
CCc1nnc(NC(=O)CSc2nnc(COc3ccccc3)n2-c2ccc(C)cc2)s1	-2%	23	0%	0%[38.3 µM]	-17	-2%
CCc1nc2sc3c(N4CCCCC4)ncnc3c2c2c1CCCC2	.	.	.	.	-1	.
COC(=O)c1ccc(NC(=O)CN2C(=O)CSC2=O)cc1	?	3	-2%	19%[38.3 µM]	1	4%
COc1ccc(C)cc1N(CC(=O)Nc1cccnc1)S(=O)(=O)c1ccc(C)cc1	.	.	.	4%	.	.
C[C@@]12CC[C@@H]3[C@H](CCC4=CC(=O)CC[C@]43C)[C@@H]1CC[C@@H]2C(=O)Cn1cnc2c(=S)nc[nH]c21	0%	.	?	4%	.	-9%[11.4 µM]
CCOC(=O)CSc1nc2sc(C)c(C)c2c(=O)[nH]1	3.5µM*	40	3%	-30%[38.3 µM]	8	0%
Cc1ccc(NC(=O)CNc2cccc(C)c2C)c(C)c1	32µM*	-17	-1%	15%[38.3 µM]	16	-4%
O=C(CSc1nc(-c2ccccc2)cs1)Nc1ccccc1[N+](=O)[O-]	-8%	-13	.	24%	6	1%
SMILES	HPGD inh	PNC inhibitor	15-hLO-2 inh	IMPase Li inh	IMPase cell inh	12-hLO inh
CC(C)(C)NS(=O)(=O)c1ccc(N2C(=O)c3ccccc3C2=O)cc1	-6%	-29	-2%	32%[38.3 µM]	-1	4%
O=C(c1cccnc1)N1CCc2ccccc2C1	32µM*	11	-2%	-12%[38.3 µM]	1	3%
Brc1ccc(CSc2nnc(-c3ccco3)o2)cc1	25µM*	16	.	-10%	.	-10%
C=CCn1c(CNc2ccc(C)cc2)nnc1SCC(=O)N/N=C/c1ccc(O)cc1	-15%	22	2%	-5%[38.3 µM]	4	-7%
O=C(O)COc1ccc(/C=N/n2c(COc3ccccc3)nc3ccccc3c2=O)cc1	.	-115*	.	.	-3	-1%
CCCc1ccc(Oc2c(-c3ccc(O)c(C)c3O)n[nH]c2C)cc1	-9%	?	-19%	9%[38.3 µM]	-2	?
